Assay outcomes: PubChem, several laboratories
The list is not random: actives were taken first. Their share in the collection is about 2.2%.
ANO1 activ: TMEM16A chloride channel activators or potentiators, primary screen, cell-based, HTS; HEK293 TMEM16A/YFP-H148Q/I152L, iodide quench fluorescence; stronger effect = lower value; B-score at 10 µM; Anoctamin-1 (Mus musculus), Q8BHY3; 340,000 compounds, 0.3% hits;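 active means fluorescence-ratio B-score plate-corrected deviation score at least 3 library SD below zero, with starting fluorescence score within 5 deviations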;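 further: channel opened by trigger with iodide after compound preincubation; score built on the fluorescence ratio of max minus min over baseline; more negative score means more quench and so TMEM16A activation or potentiation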
Target sequence (Q8BHY3 whole entry, looked up): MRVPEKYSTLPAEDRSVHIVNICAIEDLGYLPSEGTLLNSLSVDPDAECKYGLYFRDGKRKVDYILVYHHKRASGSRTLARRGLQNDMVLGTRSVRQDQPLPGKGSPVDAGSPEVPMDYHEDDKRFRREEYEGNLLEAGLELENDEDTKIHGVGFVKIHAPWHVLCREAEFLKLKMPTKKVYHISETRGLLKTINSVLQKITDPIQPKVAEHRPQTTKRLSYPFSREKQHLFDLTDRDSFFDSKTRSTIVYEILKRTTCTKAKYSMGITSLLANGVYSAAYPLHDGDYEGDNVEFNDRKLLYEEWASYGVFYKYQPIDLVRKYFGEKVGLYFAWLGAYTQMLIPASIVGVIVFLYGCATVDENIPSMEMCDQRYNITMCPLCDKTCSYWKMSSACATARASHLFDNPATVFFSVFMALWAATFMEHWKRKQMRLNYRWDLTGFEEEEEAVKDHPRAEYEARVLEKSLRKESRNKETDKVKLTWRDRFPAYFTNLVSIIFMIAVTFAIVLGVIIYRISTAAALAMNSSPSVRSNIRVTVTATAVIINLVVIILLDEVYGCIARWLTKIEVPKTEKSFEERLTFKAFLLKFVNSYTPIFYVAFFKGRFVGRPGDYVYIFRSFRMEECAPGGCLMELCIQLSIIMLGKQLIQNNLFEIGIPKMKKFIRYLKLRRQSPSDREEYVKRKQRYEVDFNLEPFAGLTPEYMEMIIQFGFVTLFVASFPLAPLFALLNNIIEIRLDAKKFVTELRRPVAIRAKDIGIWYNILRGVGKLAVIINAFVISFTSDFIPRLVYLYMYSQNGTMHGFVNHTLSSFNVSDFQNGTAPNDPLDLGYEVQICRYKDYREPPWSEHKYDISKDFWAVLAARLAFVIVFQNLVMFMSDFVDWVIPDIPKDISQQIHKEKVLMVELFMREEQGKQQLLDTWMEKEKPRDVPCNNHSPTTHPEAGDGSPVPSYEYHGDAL
M1 PAM parental: nonselective calcium activators in parental CHO-K1 cells, primary screen, counter-screen for M1 PAM project, cell-based, Fluo-8 calcium fluorescence, full deck, 1536-well; ATP EC20; 0% at ATP EC20, 100% at ATP max; activation, % at 3 µM; 360,000 compounds, 0.02% hits;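 active means activation above the run cutoff, the mean activation of all test compounds plus 3 SD, cut at about 40% in these data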;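 further: peak over basal fluorescence ratio in a 140 s read after ATP addition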
ANO1 block: TMEM16A chloride channel inhibitors, primary screen, cell-based, HTS; normalized B-score (activity score, 25-100; higher = stronger inhibition) at 10 µM; 310,000 compounds, 1.2% hits; Anoctamin-1 (Mus musculus), Q8BHY3; HEK293 TMEM16A/YFP iodide influx fluorescence, ionomycin;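 active means ratio plate-corrected score three or more library SD toward inhibition, starting fluorescence score within five deviations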;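 further: score derived from kinetic fluorescence span divided by baseline fluorescence per well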
M1 ag parental: counter-screen for M1 agonists: effect in parental CHO-K1 cells | Fluo-8 calcium fluorescence; scaled to maximal ATP response, vehicle zero | activation, % at 3 µM | 360,000 compounds, 0.48% hits; in the data active means activation above about 15%;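 further: untransfected CHO-K1 host cells lacking M1 receptor as counterscreen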
NTR1 ag: agonists of human NTR1, primary screen, imaging, U2OS cells, beta-arrestin-GFP, high content; 330,000 compounds, 0.17% hits; NTR1-U2OS beta-arrestin-GFP spot imaging, agonist mode; AID 493036, 2011; activation, % at 20 µM; Neurotensin receptor type 1 (Homo sapiens), P30989;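 active means activation at or above 40% of the spot to cytoplasm intensity ratio, with at least 20 cells analyzed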;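 further: 0% = DMSO without peptide and 100% = 100 nM NTR1 peptide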
CHO-K1 Ca antag: counter-screen for M1 antagonists: effect in parental CHO-K1 cells; AID 602250; 360,000 compounds, 0.6% hits; ATP-induced calcium, Fluo-8 fluorescence; inhibition, % at 3 µM;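 active means inhibition above a per-plate cutoff, the plate's mean sample inhibition plus 3 SD, cut at about 24% in these data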;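 further: 0% = DMSO plus EC80 ATP and 100% = DMSO alone without ATP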
Numbers without * were called inactive; i = inactive; / = not tested or not shown.

SMILES | ANO1 activ | M1 PAM parental | ANO1 block | M1 ag parental | NTR1 ag | CHO-K1 Ca antag
O=[N+]([O-])c1ccc(N=Nc2c(Cl)cc(O)cc2Cl)cc1 | -5.2* | -22 | 100* | 17* | / | 40*
Cc1nn(C(=O)c2cccnc2)c(C)c1Sc1ccc(Br)cc1 | i | 2 | 25* | 1 | -1 | -14
O=C(CSc1ncccn1)NC1CCCC1 | / | 13 | / | 1 | / | -5
CCOc1ccc(NC(=O)COc2ccc(C(=O)NCCc3ccccc3)cc2)cc1 | i | -12 | i | 1 | 2 | 29*
O=C(NN=Cc1ccccc1C(=O)O)C(=O)NN=Cc1ccccc1C(=O)O | i | -20 | / | 0 | / | -6
CCCCCCCCN1C(=O)[C@H](CC(=O)NCc2cccc3ccccc23)C[C@@]2(C(=O)OCC)CCCC=C12 | / | 0 | / | 1 | / | -1
O=C(NC1CCCN(Cc2ccc(Cl)cc2)C1)c1cccc(N2CCCC2=O)c1 (stereo not given) | i | 0 | i | 0 | 1 | -6
O=C(/C=C/c1ccc(O)c(O)c1)c1ccccc1O | i | 3 | 100* | 3 | 21 | -9
Cc1ccnc2nc(C(=O)OCCOc3cccc(Br)c3)nn12 | i | -5 | i | 0 | -2 | 26*
C=CCNc1nc2ccccc2nc1NS(=O)(=O)c1ccc(Br)cc1 | / | 1 | 25* | 7 | 5 | -7
O=C(NCCCNc1ccc(C(F)(F)F)cc1[N+](=O)[O-])c1ccc(Cl)cc1 | i | 7 | 100* | 0 | 5 | -11
O=C(c1cccnc1)N1CCN(Cc2cccc(Br)c2)CC1 | -5.8* | 9 | i | 1 | 0 | -9
COc1ccc(C(=O)NNC(=S)NC(=O)c2cccnc2)cc1 | i | -4 | i | 0 | 1 | 5
O=C(O)c1ccc(-n2c(-c3cc(-c4ccco4)[nH]n3)n[nH]c2=S)cc1 | i | 5 | i | 0 | 1 | 2
CCc1nc2c(OCc3ccc(Cl)cc3)cccn2c1N(C)C(=O)c1ccncc1 | / | 8 | / | 0 | / | 0
Cc1ccc(S(=O)(=O)/N=C2/NC(=O)/C(=C/c3cc([N+](=O)[O-])ccc3O)S2)cc1 | i | -21 | i | 20* | 0 | 15
CC(C)Cc1ccc(C(C)C(=O)OCC(=O)c2c[nH]c3ccccc23)cc1 (stereo not given) | i | 20 | 100* | 6 | 14 | 0
CCN(CCn1cccn1)Cc1cn[nH]c1-c1cccc2ccccc12 | -6.2* | 10 | i | 1 | 0 | -7
CCn1cnc2cc(NCc3ccc(C)cc3)ccc21 | i | -4 | i | 2 | 1 | -12
CSc1ccc(CN2C(=O)C(F)(F)Oc3c(C(C)=O)cccc32)cc1 | / | -2 | / | 5 | / | 2
N#CC1(Nc2ccc3ccccc3c2)CCCC1 | i | 11 | / | 0 | / | -7
Cn1c(SCC(=O)Nc2ccc3nc(SCC(=O)N4CCCC4)sc3c2)nnc1-c1ccc(N)cc1 | i | -7 | / | -1 | / | 31*
COc1cc(C(=O)Nc2nc(-c3ccc(F)cc3)cs2)ccc1OCC(=O)N1CCOCC1 | i | 2 | 25* | 8 | 0 | -3
Cc1cccc(NC(c2ccc(O)cc2)c2ccc3ccc(C)nc3c2O)n1 (stereo not given) | i | -8 | i | 0 | 5 | 25*
COc1ccccc1C(NC(=O)C1CCN(CCOc2ccccc2)CC1)c1ccccn1 (stereo not given) | / | 2 | / | 0 | / | -7
SMILES | ANO1 activ | M1 PAM parental | ANO1 block | M1 ag parental | NTR1 ag | CHO-K1 Ca antag
CC[C@@H](C)[C@H](CNC)NC[C@@H](Cc1cccc2ccccc12)NCCc1cccc(C(F)(F)F)c1 | i | 2 | 100* | 1 | 16 | 4
Cc1ccc(S(=O)(=O)N2C[C@H]3C(=O)C[C@@H]4C(=O)N(c5ccccc5)C(=O)[C@@H]4[C@@H]3C[C@H]2c2cccc(Cl)c2)cc1 | / | -1 | / | 5 | / | 31*
COc1cccc(CNn2cnnc2)c1OCc1ccc(F)cc1 | i | 10 | 100* | 0 | 0 | -5
N=c1c2c(-c3ccccc3)c(-c3ccccc3)n(Cc3ccco3)c2ncn1Cc1ccco1 | i | 1 | 100* | 7 | 42* | 8
C/C=C/c1ccc(OCC(=O)Nc2ccncc2)c(OC)c1 | i | -1 | i | 15* | 10 | 17
c1ccc(-c2cc3cc4c(cc3cn2)OCO4)cc1 | i | 5 | / | 2 | -1 | -18
O=C(O)c1ccc(-c2nc(-c3ccccc3Cl)cs2)cc1 | i | 4 | i | 0 | -1 | 6
Cc1ccc(S(=O)(=O)NC(CC(C)C)C(=O)Oc2ccc3c4c(c(=O)oc3c2)CCC4)cc1 (stereo not given) | i | -12 | i | 3 | 30 | 25*
COc1cc(CC(=O)OCC(=O)Nc2sccc2C(N)=O)cc(OC)c1OC | i | -6 | 100* | 16* | 4 | 8
Cc1occc1C(=O)NNC(=S)NC(=O)COc1ccc(Cl)cc1Cl | -5* | 16 | 100* | 1 | 0 | -4
Cc1cn([C@H]2C[C@H](O)[C@@H](CNC(=O)CNC(=O)CN)O2)c(=O)[nH]c1=O | / | -1 | / | 0 | / | 3
Cc1cc(NC(=O)c2ccc(Cn3nc(C)c(Br)c3C)o2)no1 | i | 20 | i | 1 | 0 | -11
CC1(C)OC(=O)C2=C(C[C@@H](C3CC3)O[C@@H]2C2CC2)O1 | / | -2 | / | 0 | / | -3
CC(C)C(=O)N1CCN(c2ccccc2NC(=O)c2ccc(C#N)cc2F)CC1 | i | 5 | i | 22* | 1 | -2
CC1(C(=O)NS(=O)(=O)Cc2ccccc2)CCN1C(=O)Cc1ccccc1Cl (stereo not given) | / | -10 | / | 0 | / | 10
O=C(CSc1nc2ccccc2c(=O)n1-c1ccc(F)cc1)NC1CCS(=O)(=O)C1 (stereo not given) | i | -18 | / | 1 | 1 | -7
CC(C)C[C@@H]1COc2cc(N3CCC[C@H]3CO)ccc2S(=O)(=O)N1 | / | 2 | / | 2 | / | -5
CCn1c(SC(C)C)nnc1-c1cc(-c2ccccc2)sc1N | i | -9 | i | 0 | 2 | 28*
CCCCn1c(NC(=O)c2ccccc2Cl)c(C#N)c2nc3ccccc3nc21 | i | -22 | 100* | 11 | 18 | 13
Cc1ccc(-n2c(-c3ccc(Br)cc3)c[n+]3c2CCc2ccc4cccnc4c2-3)cc1 | i | 14 | 100* | 5 | / | 13
